Measured values: PubChem BioAssay
Values joined by “and” are separate entries in the source; they are usually repeats but may differ in a detail not shown here. Identical values can stand only once. Active and inactive are the calls of the source.

Key:
[1] = target: Albumin (Bos taurus) (UniProt P02769); experiment: compounds binding labelled BSA control protein – biochemical, small-molecule microarray, Alexa647 label, 635/667 nm fluorescence, artefact control for SMM control protein annotation, profiling panel (AID 1118); settings: BSA-A647 binding, fluorescence 635 nm, higher = more signal;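 note: score merges 667 nm emission intensity and signal-to-noise per printed compound spot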
Chain of Albumin (Bos taurus) (P02769 whole entry, looked up): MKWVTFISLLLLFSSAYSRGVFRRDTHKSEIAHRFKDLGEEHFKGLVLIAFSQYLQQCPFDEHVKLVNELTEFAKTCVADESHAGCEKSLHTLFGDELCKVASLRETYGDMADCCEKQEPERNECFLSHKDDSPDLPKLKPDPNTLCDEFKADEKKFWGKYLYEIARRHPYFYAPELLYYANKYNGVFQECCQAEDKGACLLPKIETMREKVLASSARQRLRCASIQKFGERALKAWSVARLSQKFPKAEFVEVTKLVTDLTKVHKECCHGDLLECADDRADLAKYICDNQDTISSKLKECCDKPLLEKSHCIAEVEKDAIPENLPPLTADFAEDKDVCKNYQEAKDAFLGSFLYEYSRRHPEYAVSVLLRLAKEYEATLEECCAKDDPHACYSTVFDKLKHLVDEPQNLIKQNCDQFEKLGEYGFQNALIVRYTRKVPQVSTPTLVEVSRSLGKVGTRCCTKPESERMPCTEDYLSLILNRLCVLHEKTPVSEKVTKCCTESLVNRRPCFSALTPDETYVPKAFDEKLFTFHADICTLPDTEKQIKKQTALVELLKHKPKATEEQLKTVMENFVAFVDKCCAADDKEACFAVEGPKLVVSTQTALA

[2] = probe aXIP binding to arrayed compounds – biochemical, NeuroSMM set, 635/667 nm fluorescence, primary screen (AID 1119); settings: small-molecule microarray, higher = more signal, called active from +8 up or from −8 down;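 note: probe is the protein aXip251-270 applied at 1 µg/mL to compound-printed slides; binding of probe to printed compounds measured as 667 nm fluorescence plus signal to noise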
[3] = probe aNOTCH3 binding on compound microarray – biochemical, small-molecule microarray, 635/667 nm fluorescence, primary screen (AID 1120); settings: higher = more signal;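 note: probe is a biotin-tagged antibody raised against NOTCH3 rather than NOTCH3 protein; score merges spot fluorescence near 667 nm with spot signal to noise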
[4] = probe aNOTCH2 binding on compound microarray – biochemical, small-molecule microarray, 635/667 nm fluorescence, primary screen (AID 1121); settings: higher = more signal;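 note: score merges feature fluorescence read at 667 nm with its signal to noise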
[5] = target: Carbonic anhydrase 2 (Homo sapiens) (UniProt P00918); experiment: compounds binding carbonic anhydrase 2 – biochemical, small-molecule microarray, Alexa647-labelled CAII, profiling panel (AID 1122); settings: CAII-A647 binding fluorescence, higher = more signal
[6] = COS7 lysate on small-molecule microarray, probe aHis, 635 nm (AID 1123); settings: COS7 cell lysate, fluorescence, higher = more signal;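 note: z-score combines 667nm fluorescence intensity with signal-to-noise per printed compound spot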
[7] = probe aLAP1 signal on lysate-treated microarray – cell lysate, small-molecule microarray, COS7 lysate, primary screen (AID 1124); settings: probe aLAP1, fluorescence, higher = more signal;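 note: lysate comes from COS7 cells expressing LAP1 and is applied at 0.3 µg/mL; score merges spot fluorescence near 667 nm with signal-to-noise over triplicate slides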
[8] = system: Sam68 (KHDRBS1); experiment: compounds binding KHDRBS1 protein – biochemical, small-molecule microarray, 635 nm fluorescence, primary screen (AID 1125); settings: higher = more signal;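 note: score merges 667 nm channel intensity with signal to noise over triplicate slides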
[9] = system: Chordin-like protein 2 (CHRDL2); experiment: compounds binding chordin-like 2 – biochemical, small-molecule microarray, 635 nm fluorescence, primary screen (AID 1126); settings: fluorescence 635 nm, higher = more signal;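 note: printed compound slides probed with Chrdl2 protein at 4 µg/mL for 1 h at 4 C; score merges 667 nm emission intensity with signal to noise over three replicate slides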
[10] = target: Concanavalin-A (Canavalia ensiformis) (UniProt P02866); experiment: compounds binding concanavalin A lectin – biochemical, small-molecule microarray, Alexa647 label, 635 nm, artefact control for SMM control protein annotation, primary screen (AID 1127); settings: ConA-A647 binding fluorescence, higher = more signal;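 note: z combines 667 nm emission intensity with signal-to-noise across three replicate slides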
Chain of Concanavalin-A (Canavalia ensiformis) (P02866 whole entry, looked up): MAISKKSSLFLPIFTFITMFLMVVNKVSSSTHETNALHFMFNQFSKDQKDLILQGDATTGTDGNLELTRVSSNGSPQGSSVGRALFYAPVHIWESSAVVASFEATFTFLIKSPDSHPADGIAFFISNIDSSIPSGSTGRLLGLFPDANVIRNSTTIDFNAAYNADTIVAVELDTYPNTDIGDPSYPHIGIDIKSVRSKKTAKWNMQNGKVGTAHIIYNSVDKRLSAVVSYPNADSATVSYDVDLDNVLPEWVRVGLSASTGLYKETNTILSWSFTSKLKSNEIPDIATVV

[11] = compounds binding Alexa647 anti-His antibody – biochemical, small-molecule microarray, 635 nm fluorescence, artefact control for SMM control protein annotation, primary screen (AID 1128); settings: higher = more signal;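 note: score merges feature fluorescence with signal-to-noise for each printed compound spot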
[12] = system: Human papillomavirus type 1a E7 protein (residues 1-88); experiment: HPV1a E7 small-molecule binders, primary screen, biochemical, small-molecule microarray, residues 1-88, 635 nm (AID 1129); settings: small-molecule microarray binding, fluorescence 635 nm; higher = more signal
[13] = target: Focal adhesion kinase 1 (Homo sapiens) (UniProt Q05397); experiment: PTK2 protein binding on printed compound slides – biochemical, small-molecule microarray, 635/667 nm fluorescence, BSA, DTT, primary screen (AID 1130); settings: 635 nm fluorescence, higher = more signal;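 note: composite of spot emission at 667 nm and signal to noise over triplicate slides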
Chain of Focal adhesion kinase 1 (Homo sapiens) (Q05397 whole entry, looked up): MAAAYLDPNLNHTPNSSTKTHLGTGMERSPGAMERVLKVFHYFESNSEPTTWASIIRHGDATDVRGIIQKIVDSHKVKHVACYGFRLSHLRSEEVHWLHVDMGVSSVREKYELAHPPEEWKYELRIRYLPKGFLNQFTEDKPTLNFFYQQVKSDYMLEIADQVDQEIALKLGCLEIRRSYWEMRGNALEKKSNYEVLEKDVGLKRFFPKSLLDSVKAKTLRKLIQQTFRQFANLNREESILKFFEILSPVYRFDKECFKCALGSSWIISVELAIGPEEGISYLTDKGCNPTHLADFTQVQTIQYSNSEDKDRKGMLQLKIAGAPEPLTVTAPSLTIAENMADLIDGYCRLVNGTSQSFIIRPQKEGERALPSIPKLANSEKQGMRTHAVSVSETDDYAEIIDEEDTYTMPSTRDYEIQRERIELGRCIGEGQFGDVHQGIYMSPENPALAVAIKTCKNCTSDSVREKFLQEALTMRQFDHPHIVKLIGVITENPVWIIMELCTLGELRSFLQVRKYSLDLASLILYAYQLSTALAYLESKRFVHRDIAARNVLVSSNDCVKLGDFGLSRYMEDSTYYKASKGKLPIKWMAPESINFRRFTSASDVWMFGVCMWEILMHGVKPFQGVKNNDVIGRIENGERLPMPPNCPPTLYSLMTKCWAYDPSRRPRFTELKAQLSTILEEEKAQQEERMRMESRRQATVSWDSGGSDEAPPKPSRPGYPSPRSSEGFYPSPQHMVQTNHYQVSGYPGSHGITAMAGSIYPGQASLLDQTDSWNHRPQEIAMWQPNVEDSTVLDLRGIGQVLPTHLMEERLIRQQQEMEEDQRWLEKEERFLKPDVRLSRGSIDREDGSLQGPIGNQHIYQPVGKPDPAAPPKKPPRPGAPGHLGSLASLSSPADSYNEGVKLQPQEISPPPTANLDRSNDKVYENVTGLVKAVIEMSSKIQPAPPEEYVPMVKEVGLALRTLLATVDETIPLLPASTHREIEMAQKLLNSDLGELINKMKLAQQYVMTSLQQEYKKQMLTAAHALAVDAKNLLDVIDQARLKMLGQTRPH

[14] = system: Fibrinogen (Alexa647-labelled); experiment: Alexa647-fibrinogen binding to printed small molecules – biochemical, small-molecule microarray, 635/667 nm fluorescence, artefact control for SMM control-protein annotation, profiling panel (AID 1131); settings: fibrinogen-A647 binding fluorescence, higher = more signal;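 note: z-score merges 667 nm fluorescence with per-spot signal-to-noise over triplicate slides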
[15] = target: Follistatin (Homo sapiens) (UniProt P19883); experiment: FST protein binding to printed compounds – biochemical, small-molecule microarray, 635/667 nm fluorescence, primary screen (AID 1132); settings: 635 nm fluorescence, higher = more signal
Chain of Follistatin (Homo sapiens) (P19883 whole entry, looked up): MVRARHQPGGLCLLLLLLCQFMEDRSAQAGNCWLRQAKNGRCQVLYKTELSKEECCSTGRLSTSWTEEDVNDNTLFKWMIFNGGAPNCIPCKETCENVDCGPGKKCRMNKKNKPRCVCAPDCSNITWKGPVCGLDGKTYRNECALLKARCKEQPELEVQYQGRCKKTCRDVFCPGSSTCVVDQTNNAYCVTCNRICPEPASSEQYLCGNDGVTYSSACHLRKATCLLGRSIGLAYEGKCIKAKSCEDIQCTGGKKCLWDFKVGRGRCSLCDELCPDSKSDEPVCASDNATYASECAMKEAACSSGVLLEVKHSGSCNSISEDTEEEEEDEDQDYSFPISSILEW

[16] = target: Fibroblast growth factor 2 (Homo sapiens) (UniProt P09038); experiment: basic fibroblast growth factor binding to printed compounds – biochemical, small-molecule microarray, 635/667 nm fluorescence, primary screen (AID 1133); settings: FGF2, fluorescence 635/667, higher = more signal
Chain of Fibroblast growth factor 2 (Homo sapiens) (P09038 whole entry, looked up): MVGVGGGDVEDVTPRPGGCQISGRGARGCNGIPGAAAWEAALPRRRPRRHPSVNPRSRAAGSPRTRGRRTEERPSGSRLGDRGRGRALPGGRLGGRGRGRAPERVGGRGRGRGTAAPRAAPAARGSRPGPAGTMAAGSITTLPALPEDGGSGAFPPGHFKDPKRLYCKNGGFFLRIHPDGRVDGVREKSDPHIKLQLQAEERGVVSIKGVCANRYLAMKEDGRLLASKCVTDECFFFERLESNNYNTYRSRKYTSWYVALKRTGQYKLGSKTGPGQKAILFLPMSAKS

[17] = JC-1 mitochondrial potential readout, lung cancer cells – cell-based, A549, JC-1 fluorescence, basal, 24 h, 100 nL, profiling panel (AID 1138); settings: higher = more signal;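 note: A549 lung adenocarcinoma cells under basal conditions with no added stimulus; test concentration not given here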
[18] = system: Lefty1; experiment: Lefty1 protein binding to printed compounds – biochemical, small-molecule microarray, 635/667 nm fluorescence, primary screen (AID 1139); settings: fluorescence 635/667, higher = more signal
[19] = system: wheat germ agglutinin (Triticum aestivum), Alexa647-labelled; experiment: Alexa647-WGA lectin binding to printed small molecules – biochemical, small-molecule microarray, 635/667 nm fluorescence, artefact control for SMM control-protein annotation, profiling panel (AID 1140); settings: WGA-A647 binding, 635 nm fluorescence, higher = more signal;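 note: score merges 667 nm feature emission with signal to noise over triplicate slides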
[20] = target: Luciferin 4-monooxygenase (Photinus pyralis) (UniProt P08659); experiment: inhibition of purified Photinus pyralis luciferase – biochemical, luminescence, purified enzyme, 2006 set, primary screen (AID 1141); settings: purified firefly luciferase, SteadyGlo luminescence, 30 min; higher = more signal, called active from +8 up or from −8 down;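 note: cell-free assay with purified firefly luciferase at 100 ng per well in PBS; test concentration not given here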
Chain of Luciferin 4-monooxygenase (Photinus pyralis) (P08659 whole entry, looked up): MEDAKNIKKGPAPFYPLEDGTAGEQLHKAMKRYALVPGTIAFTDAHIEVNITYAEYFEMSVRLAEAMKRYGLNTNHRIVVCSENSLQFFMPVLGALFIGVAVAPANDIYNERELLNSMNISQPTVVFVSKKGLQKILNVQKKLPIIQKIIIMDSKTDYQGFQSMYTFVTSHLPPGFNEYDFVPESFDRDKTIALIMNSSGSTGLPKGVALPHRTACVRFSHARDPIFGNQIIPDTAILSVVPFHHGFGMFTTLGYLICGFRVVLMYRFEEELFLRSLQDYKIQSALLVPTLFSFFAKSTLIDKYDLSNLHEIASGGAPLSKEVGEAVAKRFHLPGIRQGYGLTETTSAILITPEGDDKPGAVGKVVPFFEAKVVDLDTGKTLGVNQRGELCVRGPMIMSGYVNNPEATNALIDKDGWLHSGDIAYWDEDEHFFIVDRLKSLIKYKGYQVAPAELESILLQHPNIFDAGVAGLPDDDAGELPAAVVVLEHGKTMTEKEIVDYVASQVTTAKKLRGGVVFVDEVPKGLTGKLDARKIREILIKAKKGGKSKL

SMILES | composite z-score [1] | composite Z-score [2] | composite z-score [3] | composite z-score [4] | composite z-score [5] | composite z-score [6] | composite z-score [7] | composite z-score [8] | composite z-score [9] | composite z-score [10] | composite z-score [11] | composite z-score [12] | composite z-score [13] | composite z-score [14] | composite z-score [15] | composite z-score [16] | z-score [17] | composite z-score [18] | composite z-score [19] | z-score [20]
C=CCN(C(=O)C(c1cccs1)N(C(=O)/C=C\C(=O)O)c1ccc(CCO)cc1)C(C)(C)C (stereo not given) | 0.779 and 0.432 | -0.374 (inactive) and -0.419 (inactive) | -0.312 and -0.448 | -0.0708 and -0.0924 | 0.663 and 0.867 | 2.45 and 2.51 | 0.904 and 1.16 | -0.847 and -1.43 | -1.74 and -2.91 | -0.941 and -0.744 | 0.381 and 2.21 | 0.07 and 0.0514 | 0.721 and -0.265 | -0.548 and -3.6 | -0.985 and -1.66 | -1.22 and -1.05 | 0.428 and 0.741 | -1.76 and -2 | 0.559 and -0.287 | -0.928 (inactive) and -0.538 (inactive)
CC(C)=NOC[C@@H](O)COCc1ccco1 | -0.206 | 1.56 (inactive) | -0.0328 | -0.132 | -0.637 | -0.115 | -0.353 | -2.3 | 0.397 | -0.703 | 1.27 | -1.73 | -0.395 | -1.83 | 0.112 | 0.782 | 0.354 | -0.181 | -0.988 | -1.28 (inactive)
C=CCN(Cc1ccccc1)C(=O)C1N(c2c(Cl)cccc2CO)C(=O)C2C(C(=O)O)C3C=CC21O3 (stereo not given) | -1.52 and -0.682 | -0.874 (inactive) and -0.317 (inactive) | -0.425 and -0.352 | -0.168 and -0.261 | -0.774 and 0.32 | -0.908 and -0.629 | -0.628 and -0.742 | -1.89 and -1.02 | -3.43 and -1.44 | -1.31 and -1.79 | -1.57 and -1.25 | -2.28 and -0.762 | -1.12 and -0.942 | -1.61 and -1.28 | -2.48 and -2.78 | -1.21 and -1.62 | 1.29 and -0.936 | -3.16 and -3 | -1.9 and -1.22 | -1.28 (inactive) and 1.17 (inactive)
C=C(C)C(=O)OC[C@@H]1CN2[C@@H](CC[C@@H](C)[C@@H]2c2ccc(Br)cc2)C(=O)O1 | 0.635 | -0.0665 (inactive) | -0.127 | -0.153 | 0.195 | 0.774 | 0.937 | 1.16 | 0.426 | 0.363 | -0.0452 | 0.818 | 0.213 | 0.762 | 0.55 | 0.854 | 1.77 | 0.966 | 0.146 | -0.721 (inactive)
O=C1[C@H]2[C@H]3[C@H](O)[C@H](O)CC(=NOCc4ccccc4)[C@H]3CC[C@H]2C(=O)N1Cc1ccccc1 | 0.273 | -0.283 (inactive) | -0.136 | -0.0729 | 0.0146 | 0.233 | -0.123 | -0.873 | 0.374 | -0.229 | 0.17 | -0.137 | -0.0933 | -0.908 | 0.659 | 0.327 | -0.901 | 0.374 | 0.0116 | 0.983 (inactive)
CC(CO)N1C(=O)[C@@H]2C3C(=O)OCCC=C[C@H]3OC23C=CCN(c2ccc(Cl)cc2)C(=O)[C@@H]13 (stereo not given in full) | -0.999 and 0.734 | -0.33 (inactive) and 0.551 (inactive) | -0.33 and 0.0749 | -0.0995 and 0.0031 | 0.889 and 0.596 | -0.31 and 0.287 | -0.102 and -0.304 | -0.805 and 0.2 | -1.51 and -0.496 | -0.935 and 0.094 | -1.31 and 1.36 | -1.31 and -0.0543 | 1.69 and 0.156 | -0.697 and 0.363 | -1.49 and 0.33 | -1.73 and -0.68 | 0.931 and 0.848 | -1.49 and 0.213 | -0.0757 and 0.684 | -0.593 (inactive) and -0.731 (inactive)
CC(CO)N1C(=O)[C@@H]2C3C(=O)OCCC=C[C@H]3OC23C=CCN(Cn2nnc4ccccc42)C(=O)[C@@H]13 (stereo not given in full) | -0.169 and 0.923 | 0.318 (inactive) and 0.418 (inactive) | -0.374 and -0.15 | -0.14 and -0.0191 | 0.939 and 0.856 | 0.342 and -0.478 | 0.102 and 0.397 | -0.821 and -0.291 | -2.19 and 0.0479 | -0.221 and -0.0699 | 0.398 and 1.77 | -0.66 and 0.136 | -0.244 and -0.0494 | -0.332 and -0.0118 | -0.93 and 0.345 | -1.31 and -0.224 | -0.469 and -0.766 | -1.34 and 0.247 | -0.711 and -0.23 | 0.0511 (inactive) and 0.399 (inactive)
O=C1C[C@]2(c3ccc([N+](=O)[O-])cc3)C(=O)N(Cc3ccccc3)c3cc(CO)ccc3[C@H]2N1C1CCCCC1 | -0.047 and -0.118 | 0.285 (inactive) and -0.0345 (inactive) | -0.0627 and 0.13 | -0.179 and 0.0118 | 0.272 and 0.439 | 0.366 and 1.14 | 0.679 and -0.627 | 0.802 and 0.377 | -0.468 and 0.393 | 0.28 and 0.772 | 0.0501 and 1.06 | 0.905 and 0.134 | 0.152 and 0.0229 | -0.437 and -0.106 | 0.585 and 1.41 | 0.368 and 1.02 | -0.38 and 0.277 | 0.507 and 0.482 | -0.329 and 0.59 | 0.302 (inactive) and -0.537 (inactive)
CCCC[C@@H]1CN2[C@H](c3ccc(Br)cc3)[C@@H](C)CC[C@H]2C(=O)O1 | -0.102 and -0.193 | -0.0662 (inactive) and -0.0677 (inactive) | -0.17 and -0.0888 | -0.14 and -0.0316 | -0.199 and -0.139 | -0.263 and 0.0681 | 0.43 and 0.159 | -0.32 and 0.277 | 0.204 and 0.111 | 0.404 and -0.854 | -0.408 and 2.44 | -0.535 and -0.105 | -0.0211 and 0.0131 | -0.167 and 0.546 | 0.0438 and -0.0845 | 0.186 and 0.0412 | 0.5 and 0.647 | -0.128 and 0.0556 | -0.22 and 0.313 | -0.052 (inactive) and -1.79 (inactive)
C=CCN(CCCCC)C(=O)C1N(c2ccc(CCO)cc2)C(=O)C2C(C(=O)O)C3C=CC21O3 (stereo not given) | 0.193 and 0.344 | -1.27 (inactive) and -0.154 (inactive) | -0.474 and 0.157 | -0.127 and -0.0716 | -0.349 and 0.574 | -0.632 and -0.323 | -0.18 and -1.2 | -0.393 and -0.951 | -0.914 and -1.38 | -1.1 and -1.15 | -1.26 and -0.352 | -1.44 and -0.943 | -0.886 and -0.776 | -0.916 and -0.657 | -0.974 and -0.877 | -0.989 and -0.883 | 0.157 and -0.0775 | -1.47 and -0.885 | 0.961 and -0.241 | -0.929 (inactive) and -0.832 (inactive)
